Where a name gives a salt, the structure may show the parent alone. ± gives the uncertainty stated by the source.

By cell viability is commonly meant a read-out of living cells in per cent, often relative to untreated cells.

This assay has as its system NCC-MFS5-C1. Nature of the assay: cell viability relative to DMSO control; higher = less growth inhibition. Particulars: 10 µM; treatment time: 3 days. As for the experimental part:
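NCC-MFS5-C1 myxofibrosarcoma cells (1x10^4 per well, 384-well) were treated on day 2 with 10 µM of each drug. On day 5, viability was read by CCK-8 absorbance at 450 nm and normalised to the DMSO control (%), n = 2.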
In the case of `CS(=O)(=O)CCNCc1ccc(-c2ccc3ncnc(Nc4ccc(OCc5cccc(F)c5)c(Cl)c4)c3c2)o1` [Lapatinib], the cell viability was found to be 58.6 ± 2.2%.
As for `C=CC(=O)N1CCC[C@@H](n2nc(-c3ccc(Oc4ccccc4)cc3)c3c(N)ncnc32)C1`, the cell viability was 79.2 ± 0.35%.
`C#Cc1cccc(Nc2ncnc3cc(OCCOC)c(OCCOC)cc23)c1` [Erlotinib]: the cell viability came to 81.7 ± 5.8%.
Take `C[C@]1(O)C[C@@H](c2nc(-c3ccc4ccc(-c5ccccc5)nc4c3)c3c(N)nccn32)C1` [Linsitinib (OSI-906)]: the cell viability came out at 57 ± 0.57%.
For the compound `CN1CCN(c2ccc(C(=O)Nc3n[nH]c4ccc(Cc5cc(F)cc(F)c5)cc34)c(NC3CCOCC3)c2)CC1` [Entrectinib (RXDX-101)], the cell viability turned out to be 14.7 ± 15%.
In the case of `Cc1ccc(S(=O)(=O)Nc2nc3ccccc3nc2Nc2ccc3nsnc3c2)cc1` [XL147 analog], the cell viability turned out to be 84.5 ± 6%.
Under `COc1cc2ncnc(Nc3ccc(F)c(Cl)c3)c2cc1OCCCN1CCOCC1` [Gefitinib(ZD1839)] stands 95.1 ± 3.7%.
In the case of `Cc1nc(NC(=O)N2CCC[C@H]2C(N)=O)sc1-c1ccnc(C(C)(C)C(F)(F)F)c1` [Alpelisib] it was 92.6 ± 1%; in that of `Nc1nc(F)nc2c1ncn2[C@@H]1O[C@H](COP(=O)(O)O)[C@@H](O)[C@@H]1O` [Fludarabine Phosphate], 104 ± 3.5%.
As to `CCCCCCNC(=O)n1cc(F)c(=O)[nH]c1=O` [Carmofur], the cell viability came to 81.5 ± 1.1%.
In the case of `S=C(NCc1ccc2c(c1)OCO2)N1CCN(c2ncnc3c2oc2ccccc23)CC1` [Amuvatinib (MP-470)] it was 86.1 ± 9%; in that of `Oc1ncnc2[nH]ncc12` [Allopurinol], 86.2 ± 18%.
Under `COc1cc([C@@H]2c3cc4c(cc3[C@@H](O[C@@H]3O[C@@H]5CO[C@@H](C)O[C@H]5[C@H](O)[C@H]3O)[C@H]3COC(=O)[C@H]23)OCO4)cc(OC)c1O` [Etoposide] stands 74.3 ± 9%; under `CNC(=O)c1ccc(N2C(=S)N(c3ccc(C#N)c(C(F)(F)F)c3)C(=O)C2(C)C)cc1F` [Enzalutamide (MDV3100)], 80.3 ± 7.7%.
In the case of `S=c1[nH]cnc2nc[nH]c12` [Mercaptopurine (6-MP)], the cell viability stood at 93.5 ± 3%.
In the case of `Cc1ccc(NC(=O)c2ccc(CN3CCN(C)CC3)cc2)cc1Nc1nccc(-c2cccnc2)n1` [Imatinib Mesylate (STI571)] it was 69.6 ± 1.4%.
Under `C=CC(=O)N1CCC(Oc2cc3c(Nc4ccc(Cl)c(Cl)c4F)ncnc3cc2OC)CC1` [Poziotinib (HM781-36B)] stands 68.6 ± 1%; under `Nc1cc(C(Cl)=C(Cl)Cl)c(S(N)(=O)=O)cc1S(N)(=O)=O` [Clorsulon], 89.3 ± 2.4%; under `CCS(=O)(=O)N1CCN(c2ccc(Nc3ncc(C(N)=O)c(NC4CC4)n3)cc2)CC1`, 61.5 ± 1.8%.
In the case of `Fc1ccc(C(c2ccc(F)cc2)N2CCN(C/C=C/c3ccccc3)CC2)cc1` [Flunarizine 2HCl], the cell viability was determined as 114 ± 12%.
Under `CCN1CCN(Cc2ccc(Nc3ncc(F)c(-c4cc(F)c5nc(C)n(C(C)C)c5c4)n3)nc2)CC1` [Abemaciclib mesylate] stands 84.2 ± 9%; under `CCCS(=O)(=O)Nc1ccc(F)c(C(=O)c2c[nH]c3ncc(-c4ccc(Cl)cc4)cc23)c1F` [Vemurafenib (PLX4032, RG7204)], 76 ± 3.5%.
Regarding `CO[C@H]1C[C@@H]2CC[C@@H](C)[C@@](O)(O2)C(=O)C(=O)N2CCCC[C@H]2C(=O)O[C@H]([C@H](C)C[C@@H]2CC[C@@H](OCCO)[C@H](OC)C2)CC(=O)[C@H](C)/C=C(\C)[C@@H](O)[C@@H](OC)C(=O)[C@H](C)C[C@H](C)/C=C/C=C/C=C/1C` [Everolimus (RAD001)], the cell viability came to 64.9 ± 4.7%.
As to `CO[C@@]12[C@H](COC(N)=O)C3=C(C(=O)C(C)=C(N)C3=O)N1C[C@@H]1N[C@@H]12` [Mitomycin C], the cell viability amounted to 41.7 ± 3.7%.
On to `Nc1ccn([C@@H]2O[C@H](CO)[C@@H](O)C2(F)F)c(=O)n1` [Gemcitabine HCl], for which the cell viability came out at 79.5 ± 5%.
For the compound `CNNCc1ccc(C(=O)NC(C)C)cc1` [Procarbazine HCl], the cell viability is 94.3 ± 7.5%.
In the case of `COc1c2occc2cc2ccc(=O)oc12` [Methoxsalen] it was 116 ± 22%; in that of `CC[C@]1(O)C[C@H]2CN(CCc3c([nH]c4ccccc34)[C@@](C(=O)OC)(c3cc4c(cc3OC)N(C=O)[C@H]3[C@@](O)(C(=O)OC)[C@H](OC(C)=O)[C@]5(CC)C=CCN6CC[C@]43[C@@H]65)C2)C1` [Vincristine], 29.8 ± 4.2%.
Turning to `COc1cc([C@@H]2c3cc4c(cc3[C@@H](O[C@@H]3O[C@@H]5CO[C@@H](c6cccs6)O[C@H]5[C@H](O)[C@H]3O)[C@H]3COC(=O)[C@H]23)OCO4)cc(OC)c1O` [Teniposide], the cell viability stood at 76.7 ± 4.4%.
In the case of `COC(=O)C[C@](O)(CCCC(C)(C)O)C(=O)O[C@@H]1C(OC)=C[C@]23CCCN2CCc2cc4c(cc2[C@H]13)OCO4` [Homoharringtonine] it was 54 ± 5.4%; in that of `C[C@@H]1CCN(C(=O)CC#N)C[C@@H]1N(C)c1ncnc2[nH]ccc12`, 79.5 ± 2.5%; in that of `CC[C@]1(O)C[C@@H]2CN(CCc3c([nH]c4ccccc34)[C@@](C(=O)OC)(c3cc4c(cc3OC)N(C)[C@H]3[C@@](O)(C(=O)OC)[C@H](OC(C)=O)[C@]5(CC)C=CCN6CC[C@]43[C@@H]65)C2)C1` [Vinblastine sulfate], 35.1 ± 2.5%.
`COc1cc2nccc(Oc3ccc(NC(=O)Nc4cc(C)on4)c(Cl)c3)c2cc1OC` [Tivozanib (AV-951)]: the cell viability was determined as 59.7 ± 2.6%.
In the case of `COc1cc(N2CCC(N3CCN(C)CC3)CC2)ccc1Nc1ncc(Cl)c(Nc2ccccc2S(=O)(=O)C(C)C)n1` it was 52.7 ± 1.8%; in that of `CC(C)(C#N)c1cc(Cn2cncn2)cc(C(C)(C)C#N)c1` [Anastrozole], 83.5 ± 5.1%.
